# Paper PMC5540273 (PLoS ONE, 2017)
# Like-named read-outs stand apart in the source and are kept apart here.
# Columns and labels:
# ULK3 = conditions: concentration: 1 μM, replicates: in singlicate; n = 1
# VEGFR2 = tested on: T1, VEGFR2; conditions: concentration: 1 μM, replicates: in singlicate; n = 1
# T1 construct: gene KDR
# VPS34 = tested on: T2, VPS34; conditions: concentration: 1 μM, replicates: in singlicate; n = 1
# T2 construct: gene PIK3C3
# VRK2 = conditions: concentration: 1 μM, replicates: in singlicate; n = 1
# WEE1 = conditions: concentration: 1 μM, replicates: in singlicate; n = 1
# WEE2 = conditions: concentration: 1 μM, replicates: in singlicate; n = 1
# WNK1 = conditions: concentration: 1 μM, replicates: in singlicate; n = 1
# WNK2 = conditions: concentration: 1 μM, replicates: in singlicate; n = 1
# WNK3 = conditions: concentration: 1 μM, replicates: in singlicate; n = 1
# WNK4 = conditions: concentration: 1 μM, replicates: in singlicate; n = 1
# YANK1 = tested on: T3, YANK1; conditions: concentration: 1 μM, replicates: in singlicate; n = 1
# T3 construct: gene STK32A
# YANK2 = tested on: T4, YANK2; conditions: concentration: 1 μM, replicates: in singlicate; n = 1
# T4 construct: gene STK32B
# YANK3 = tested on: T5, YANK3; conditions: concentration: 1 μM, replicates: in singlicate; n = 1
# T5 construct: gene STK32C
# YES = tested on: T6, YES; conditions: concentration: 1 μM, replicates: in singlicate; n = 1
# T6 construct: gene YES1
# YSK1 = tested on: T7, YSK1; conditions: concentration: 1 μM, replicates: in singlicate; n = 1
# T7 construct: gene STK25
# YSK4 = tested on: T8, YSK4; conditions: concentration: 1 μM, replicates: in singlicate; n = 1
# T8 construct: gene MAP3K19
# ZAK = conditions: concentration: 1 μM, replicates: in singlicate; n = 1
# ZAP70 = conditions: concentration: 1 μM, replicates: in singlicate; n = 1
# p38-alpha = tested on: T9, p38-alpha; conditions: n = 1
# T9 construct: gene MAPK14
# p38-beta = tested on: T10, p38-beta; conditions: concentration: 1 μM, replicates: in singlicate; n = 1
# T10 construct: gene MAPK11
# [1] = concentration: 1 μM, replicates: in singlicate
# 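Further: KINOMEscan kinase panel screen.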
structure (smiles),measurement,setting,value
CCC(=O)c1c(-c2ccccc2)c2cc(Cl)ccc2c(=O)n1Cc1cc(S(C)(=O)=O)n(CCC(C)(C)O)n1,%Inh,ULK3,0%
same,%Inh,VEGFR2,2%
same,%Inh,VPS34,0%
same,%Inh,VRK2,0%
same,%Inh,WEE1,0%
same,%Inh,WEE2,0%
same,%Inh,WNK1,0%
same,%Inh,WNK2,31%
same,%Inh,WNK3,0%
same,%Inh,WNK4,25%
same,%Inh,YANK1,19%
same,%Inh,YANK2,13%
same,%Inh,YANK3,23%
same,%Inh,YES,0%
same,%Inh,YSK1,0%
same,%Inh,YSK4,0%
same,%Inh,ZAK,27%
same,%Inh,ZAP70,3%
same,%Inh,p38-alpha; [1],16%
same,%Inh,p38-beta,6%
Nc1nc(-c2ccccc2F)c(-c2ccnc3ccccc23)s1 [GW560459],%Inh,ULK3,4%
same,%Inh,VEGFR2,0%
same,%Inh,VPS34,0%
same,%Inh,VRK2,37%
same,%Inh,WEE1,0%
same,%Inh,WEE2,0%
same,%Inh,WNK1,11%
same,%Inh,WNK2,7%
same,%Inh,WNK3,35%
same,%Inh,WNK4,48%
same,%Inh,YANK1,39%
same,%Inh,YANK2,8%
same,%Inh,YANK3,0%
same,%Inh,YES,0%
same,%Inh,YSK1,13%
same,%Inh,YSK4,13%
same,%Inh,ZAK,17%
same,%Inh,ZAP70,13%
same,%Inh,p38-alpha; [1],99.8%
same,%Inh,p38-beta,0%
O=C(Nc1ccc2c(c1)OCO2)NC1CCN(c2ccnc(NCc3ccc(F)cc3)n2)CC1 [GSK1379859],%Inh,ULK3,0%
same,%Inh,VEGFR2,0%
same,%Inh,VPS34,7%
same,%Inh,VRK2,0%
same,%Inh,WEE1,12%
same,%Inh,WEE2,0%
same,%Inh,WNK1,0%
same,%Inh,WNK2,0%
same,%Inh,WNK3,0%
same,%Inh,WNK4,13%
same,%Inh,YANK1,11%
same,%Inh,YANK2,0%
same,%Inh,YANK3,0%
same,%Inh,YES,9%
same,%Inh,YSK1,0%
same,%Inh,YSK4,0%
same,%Inh,ZAK,0%
same,%Inh,ZAP70,0%
same,%Inh,p38-alpha; [1],0%
same,%Inh,p38-beta,0%
O=C(NCc1cccs1)c1cc(C(=O)c2c(Cl)cccc2Cl)c[nH]1 [GW823670],%Inh,ULK3,0%
same,%Inh,VEGFR2,0%
same,%Inh,VPS34,0%
same,%Inh,VRK2,0%
same,%Inh,WEE1,2%
same,%Inh,WEE2,5%
same,%Inh,WNK1,0%
same,%Inh,WNK2,0%
same,%Inh,WNK3,0%
same,%Inh,WNK4,0%
same,%Inh,YANK1,0%
same,%Inh,YANK2,0%
same,%Inh,YANK3,0%
same,%Inh,YES,0%
same,%Inh,YSK1,11%
same,%Inh,YSK4,0%
same,%Inh,ZAK,0%
same,%Inh,ZAP70,0%
same,%Inh,p38-alpha; 1 µM,23%
same,%Inh,p38-beta,9%
Cn1c(=O)c(F)c(Nc2ccc(I)cc2F)c2c(=O)n(OC[C@H](O)CO)cnc21,%Inh,ULK3,13%
same,%Inh,VEGFR2,0%
same,%Inh,VPS34,0%
same,%Inh,VRK2,0%
same,%Inh,WEE1,29%
same,%Inh,WEE2,4%
same,%Inh,WNK1,0%
same,%Inh,WNK2,0%
same,%Inh,WNK3,0%
same,%Inh,WNK4,11%
same,%Inh,YANK1,0%
same,%Inh,YANK2,10%
same,%Inh,YANK3,0%
same,%Inh,YES,0%
same,%Inh,YSK1,0%
same,%Inh,YSK4,0%
same,%Inh,ZAK,19%
same,%Inh,ZAP70,0%
same,%Inh,p38-alpha; [1],13%
same,%Inh,p38-beta,11%
CCS(=O)c1ccc(-c2coc3ccc(-c4nnc(C)o4)cc23)cc1 (stereo not shown),%Inh,ULK3,0%
same,%Inh,VEGFR2,10%
same,%Inh,VPS34,15%
same,%Inh,VRK2,2%
same,%Inh,WEE1,7%
same,%Inh,WEE2,0%
same,%Inh,WNK1,0%
same,%Inh,WNK2,3%
same,%Inh,WNK3,0%
same,%Inh,WNK4,11%
same,%Inh,YANK1,5%
same,%Inh,YANK2,11%
same,%Inh,YANK3,0%
same,%Inh,YES,0%
same,%Inh,YSK1,0%
same,%Inh,YSK4,15%
same,%Inh,ZAK,8%
same,%Inh,ZAP70,0%
same,%Inh,p38-alpha; [1],0%
same,%Inh,p38-beta,5%
O=C(Nc1n[nH]c2nc(-c3ccccc3)c(Cl)cc12)C1CC1 [SB-734909],%Inh,ULK3,0%
same,%Inh,VEGFR2,15%
same,%Inh,VPS34,0%
same,%Inh,VRK2,0%
same,%Inh,WEE1,0%
same,%Inh,WEE2,0%
same,%Inh,WNK1,1%
same,%Inh,WNK2,0%
same,%Inh,WNK3,7%
same,%Inh,WNK4,0%
same,%Inh,YANK1,17%
same,%Inh,YANK2,0%
same,%Inh,YANK3,0%
same,%Inh,YES,0%
same,%Inh,YSK1,0%
same,%Inh,YSK4,85%
same,%Inh,ZAK,14%
same,%Inh,ZAP70,10%
same,%Inh,p38-alpha; [1],24%
same,%Inh,p38-beta,39%
COc1cccc(-n2cnc3c(N)ncnc32)c1 [SKF-97416],%Inh,ULK3,27%
same,%Inh,VEGFR2,15%
same,%Inh,VPS34,45%
same,%Inh,VRK2,8%
same,%Inh,WEE1,2%
same,%Inh,WEE2,0%
same,%Inh,WNK1,7%
same,%Inh,WNK2,0%
same,%Inh,WNK3,38%
same,%Inh,WNK4,43%
same,%Inh,YANK1,4%
same,%Inh,YANK2,0%
same,%Inh,YANK3,1%
same,%Inh,YES,0%
same,%Inh,YSK1,0%
same,%Inh,YSK4,45%
same,%Inh,ZAK,42%
same,%Inh,ZAP70,25%
same,%Inh,p38-alpha; [1],0%
same,%Inh,p38-beta,22%
COc1cc2nccc(Nc3cccc(Oc4ccccc4)c3)c2cc1OC.Cl [GW284543],%Inh,ULK3,8%
same,%Inh,VEGFR2,12%
same,%Inh,VPS34,35%
same,%Inh,VRK2,0%
same,%Inh,WEE1,8%
same,%Inh,WEE2,14%
same,%Inh,WNK1,0%
same,%Inh,WNK2,11%
same,%Inh,WNK3,10%
same,%Inh,WNK4,0%
same,%Inh,YANK1,5%
same,%Inh,YANK2,0%
same,%Inh,YANK3,1%
same,%Inh,YES,19%
same,%Inh,YSK1,0%
same,%Inh,YSK4,0%
same,%Inh,ZAK,17%
same,%Inh,ZAP70,0%
same,%Inh,p38-alpha; [1],0%
same,%Inh,p38-beta,0%
O=c1cc(N2CCOCC2)nc2n(Cc3ccc(F)c(Cl)c3)ccn12 [GSK2297099],%Inh,ULK3,8%
same,%Inh,VEGFR2,4%
same,%Inh,VPS34,95.2%
same,%Inh,VRK2,0%
same,%Inh,WEE1,2%
same,%Inh,WEE2,3%
same,%Inh,WNK1,8%
same,%Inh,WNK2,4%
same,%Inh,WNK3,5%
same,%Inh,WNK4,6%
same,%Inh,YANK1,1%
same,%Inh,YANK2,11%
same,%Inh,YANK3,0%
same,%Inh,YES,11%
same,%Inh,YSK1,18%
same,%Inh,YSK4,6%
same,%Inh,ZAK,5%
same,%Inh,ZAP70,0%
same,%Inh,p38-alpha; [1],0%
same,%Inh,p38-beta,0%
Cc1nnc(-c2ccc(C)c(-c3ccc(C(=O)O)cc3)c2)o1 [GW608005],%Inh,ULK3,0%
same,%Inh,VEGFR2,3%
same,%Inh,VPS34,0%
same,%Inh,VRK2,0%
same,%Inh,WEE1,0%
same,%Inh,WEE2,0%
same,%Inh,WNK1,30%
same,%Inh,WNK2,0%
same,%Inh,WNK3,15%
same,%Inh,WNK4,0%
same,%Inh,YANK1,0%
same,%Inh,YANK2,0%
same,%Inh,YANK3,9%
same,%Inh,YES,0%
same,%Inh,YSK1,0%
same,%Inh,YSK4,15%
same,%Inh,ZAK,0%
same,%Inh,ZAP70,0%
same,%Inh,p38-alpha; [1],0%
same,%Inh,p38-beta,0%
